Compounds with a hit are over-represented: about 2.6% of the library has one in this group of screens.
TWEAK-Fn14 inh = TWEAK-Fn14 signaling inhibition; inhibition, % at 10 µM; 360,000 tested, 2% active; TWEAK-stimulated Fn14 reporter cells, luciferase luminescence, 8 h; in the data active = inhibition above about 50%
EWS-Fli block = EWS/Fli transcriptional activity inhibition; 350,000 tested, 0.67% active; A673 NR0B1-luciferase reporter, viability-normalised; inhibition, % at 12.6 µM;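 active = mean inhibition of at least 50% after viability correction, with every replicate also passing that limit; inconclusive = mean reaches 50% but only one of two replicates passes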;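 note: firefly luciferase signal divided by Alamar Blue viability fluorescence both relative to DMSO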
LGR2 inh = inhibitors of bursicon-induced Drosophila LGR2 receptor cAMP signaling | inhibition, % at 9.99 µM | 380,000 tested, 0.35% active | AID 720647 | HEK293 LGR2, CRE-luciferase, bursicon-stimulated, 4 h;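 active = drop in luminescence signal, shown as inhibition above about 50% in the replicate tests, limit read from the data, passing the limit was not always enough; inconclusive = probably only some replicates passing the limit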;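 note: agonist challenge used bursicon conditioned medium at about half maximal strength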
TROY signal inh = TROY signaling inhibition; Q293 LMP1-TROYcd NF-kB luciferase reporter, 4 h; inhibition, % at 10 µM; 360,000 tested, 0.98% active;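 active = compounds whose plate-normalised and pattern-corrected inhibition of the luciferase reporter signal at the single screening dose is 50% or more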
EBV LMP1 NFkB = Epstein-Barr LMP1 NF-kappaB reporter inhibition. LMP1-induced NF-kappaB luciferase reporter cells, luminescence. inhibition, % at 12.5 µM. 350,000 tested, 0.69% active; in the data active = inhibition above about 41%; inconclusive = no clear call, values can overlap the other calls;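 note: 0% = neutral control wells and 100% = reference inhibitor control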
Starred values were filed as active, the others as inactive; ? = inconclusive; . = no result given.

SMILES | TWEAK-Fn14 inh | EWS-Fli block | LGR2 inh | TROY signal inh | EBV LMP1 NFkB
COc1ccc(C=CC(=O)c2c(OC)cc(OC)c(OC)c2O)cc1 | 68* | -6 | 38 | 17 | -1
CC1CCCC(C)N1c1nnc(NC(=O)c2cc(-c3ccc(Br)cc3)on2)s1 (stereo not drawn) | 15 | 3 | . | 44 | -1
CCN(CC)CCOC(=O)c1ccc(NC(=O)CCCN2C(=O)S/C(=C/c3ccc(OC)cc3)C2=S)cc1 | 73* | . | . | 45 | 17
O=C(NCc1ccccc1)C1Cc2c(-c3ccc4c(c3)OCO4)ccnc2O1 (stereo not drawn) | -14 | 60* | -19 | 7 | .
O=C(CCOc1ccccc1)N1CCN(c2ccc(O)cc2)CC1 | -20 | 4 | 15 | -6 | 3
O=C(CSc1nc2ccccc2c(=O)n1CCCN1CCOCC1)Nc1ccc(Br)cc1 | -16 | -4 | -21 | -12 | 49*
CCOC(=O)c1nc(S(C)(=O)=O)ncc1Cl | 14 | ? | 1 | 21 | -15
Cc1nc2c(ccc3nc(NC(=O)Cc4cccc5ccccc45)sc32)s1 | 38 | -24 | -8 | -24 | 4
N#CC(C#N)=C(Nc1ccc(F)cc1)SCc1cccc(Br)c1 | 40 | 5 | 27 | 34 | ?
Cc1ccc(NC(=O)N2CCCc3ccccc32)cc1C | 26 | . | -20 | 65* | -16
COCC(=O)N1CC2(CCN(Cc3ccccc3Cl)CC2)c2c([nH]c3cc(OC)ccc23)[C@@H]1CO | . | -4 | -2 | . | .
O=c1c(-c2ccc(Cl)cc2)coc2c(CN3CCCCC3)c(O)ccc12 | 4 | -11 | 0 | -25 | -5
O=C(COc1ccc(/C=C\[N+](=O)[O-])cc1)N1CCOCC1 | 13 | -7 | 2 | 25 | 5
Cc1cccc2c3nc4ccccc4nc3n(C)c12 | 54* | -77 | -85 | -32 | .
C[n+]1c2n(c3ccccc31)N=C(c1ccc(-c3ccccc3)cc1)CS2 | 54* | 43 | -24 | 20 | 23
CO[C@H]1CN(C)C(=O)c2cccc(C#N)c2OC[C@H]2O[C@H](CC[C@H]2OC)CCN(C)C(=O)[C@H]1C | . | -3 | 20 | . | .
C[C@H]1CN([C@@H](C)CO)C(=O)Cc2cc(NC(=O)c3ccncc3)ccc2O[C@H]1CN(C)C | . | -14 | 3 | . | .
COc1cc(/C=N/NC(=O)c2nnn(-c3nonc3N)c2C(C)C)ccc1O | 10 | 0 | 13 | 14 | 2
Cc1[nH]n(-c2ccc(Br)cc2)c(=O)c1/C=N/NC(=O)c1ccccc1 | 33 | -37 | -6 | 2 | 47*
CCOc1ccccc1CNc1ncnc2ccc(-c3c(C)noc3C)cc12 | 82* | 28 | 3 | 62* | 17
COc1cc(CNc2ncnc3c2ncn3[C@H]2CN(Cc3ccc(-c4ccccc4)cc3)C[C@@H](CO)O2)cc(OC)c1OC | 69* | 35 | 15 | 45 | .
Cc1ccccc1NC(=O)/C=C/c1ccc([N+](=O)[O-])s1 | 95* | . | . | -34 | -17
Cc1ccc(CSc2nnc(SCC(=O)N/N=C/c3ccc(C(=O)O)cc3)s2)cc1 | 69* | 60* | 67* | 15 | -6
CC(=O)c1ccc(NC(=O)Nc2ccc(Cl)cc2)cc1 | -13 | -93 | -63 | -17 | -29
CCCNC(=O)[C@@H]1[C@@H](CO)[C@@H]2Cn3c(ccc(C4=CCCC4)c3=O)[C@H]1N2S(C)(=O)=O | . | -2 | -13 | . | .
SMILES | TWEAK-Fn14 inh | EWS-Fli block | LGR2 inh | TROY signal inh | EBV LMP1 NFkB
Cc1noc(C)c1S(=O)(=O)Nc1ccc2c(c1)C(=O)N([C@H](C)CO)C[C@@H](C)[C@@H](CN(C)S(=O)(=O)c1ccccc1)OCCCC[C@H](C)O2 | . | 20 | -8 | . | .
O=C(C[C@@H]1C[C@H]2c3cc(NC(=O)Nc4ccccc4)ccc3O[C@H]2[C@H](CO)O1)NCC1CC1 | . | -1 | 1 | . | .
O=C(Nc1ccc([N+](=O)[O-])cc1Cl)c1cc(Cl)ccc1O | 100* | 9 | -107 | 61* | 80*
O=C1CSC(=S)N1c1cccc(O)c1 | 76* | 0 | 16 | 31 | 7
CCc1ccc(CN(C)C(=O)c2cc(COc3cccc4cnccc34)on2)cc1 | 57* | . | -11 | 39 | 34
CC(=O)Nc1nc(-c2ccc([N+](=O)[O-])cc2)cs1 | -6 | -24 | . | -41 | 0
Cc1ccc(NC(=O)Cc2cc(C(=O)O)c3ccccc3n2)c(C)c1 | 52* | 13 | 19 | 43 | 9

Compound activity from PubChem BioAssay.
